Assay results: PubChem BioAssay AID720513 (Broad Institute, 2013)
Among all 2,100 compounds or so, about 480 (23%) were called active. About 5% were inconclusive and are not listed.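 Rule for the calls: active = fitted curve reaches 40% activation at or below the top valid concentration, in every replicate test; inconclusive = replicate tests disagree on the call; inactive = the rest, including activity in the opposite direction.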 These entries were drawn from the full list. Potency and affinity values are given separately.

assay: activators raising PGC1a acetylation in cells, dose response, cell-based, cherry-picked samples, set 6 (AID 720513); conditions: U2OS PGC1a acetylation AlphaLISA, overnight, 0 = neutral, -100 = inhibitor control; series mostly up to 19.5 µM; activation (acetylation increase): at the top concentration;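 note: cells made to overexpress flag tagged PGC1a plus GCN5 acetyltransferase by viral infection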

Activation (acetylation increase), inactive:
C[C@H](CO)N1C[C@H](C)[C@@H](CN(C)C(=O)Nc2ccc(-c3cccs3)cc2)OCc2cnnn2CCCC1=O -3.11%
CCCc1cn(CC[C@@H]2CC[C@H](NC(=O)Nc3ccc4c(c3)OCO4)[C@@H](CO)O2)nn1 -8.84%
O=c1c2cn(Cc3ccc(F)cc3)c3ccc(F)cc3c-2nn1Cc1ccc(F)cc1 3.94%
FC(F)(F)c1ccc(Cl)c(-n2c(-c3cc(-c4ccco4)[nH]n3)n[nH]c2=S)c1 -12.5%
C[C@H](CO)N1C[C@H](C)[C@H](CN(C)Cc2ccncc2)OCc2cn(nn2)CCCC1=O 25.1% [at 21 µM]
COCC(=O)N1C[C@@H](C)[C@@H](OC)CN(C)C(=O)c2ccc(NC(=O)c3cnccn3)cc2OC[C@@H]1C -10.3%
CC(=O)n1nc2nc(C)cc(C)c2c1N -25.1%
CCS(=O)(=O)Nc1ccc2c(c1)C(=O)N(C)C[C@@H](OC)[C@H](C)CN(Cc1ccccn1)[C@@H](C)CO2 -1.3%
O=C(COC(=O)Cc1ccc(S(=O)(=O)N2CCOCC2)s1)NCCc1ccccc1 -11.5%
O=C(O)C1CCCN1S(=O)(=O)c1cc(Cl)ccc1Cl (stereo not drawn) 6.52%
C[C@@H]1CN([C@@H](C)CO)C(=O)CCCn2nncc2CO[C@H]1CN(C)S(=O)(=O)c1ccc(Cl)cc1 -1.78%
COCCCNC(=O)c1ccc(Cn2c(=O)c3ccccc3n(Cc3ccccc3C)c2=O)cc1 39.4%
CCCCN(CCCC)CCNC(=O)c1ccc2nc(-c3ccccc3NC(C)=O)c(=O)[nH]c2c1 28.6%
CCCOc1ccc2ccccc2c1/C=C1\SC(=O)NC1=O -9.84%
Nc1nc(SCC(=O)Nc2ccccc2Sc2ccc(Cl)cc2)n[nH]1 19.6%
C[C@@H]1CN([C@H](C)CO)C(=O)c2cc(-c3ccccc3)cnc2O[C@H]1CN(C)C(=O)Cc1ccccn1 -7.93%
CN(C)CCNC(=O)c1cccc2c(-c3ccc(F)c(F)c3)coc12 20.9%
O=C(CSc1nnc(-c2ccco2)n1-c1ccccc1)Nc1c(Cl)cc(Cl)cc1C(=O)O 9.43%
CCC(=O)Nc1cccc(C(=O)/C=C/c2ccccc2)c1 -64.7%
COC(=O)/C=C/c1cnc2ccccc2c1 -0.261%
O=C(/C=C/c1cccs1)c1ccc(NC(=O)c2cccc(Br)c2)cc1 -11.5%
Cc1ccc2oc(Nc3nc(C)c(C)c(C)n3)nc2c1 -3.44%
CC(c1ccccc1)N1C(=O)NC(NC(=O)c2cccnc2)(C(F)(F)F)C1=O (stereo not drawn) 7.53%
CCC(=O)Nc1ccnc(-c2cccnc2)n1 22.6%
O=C(CCS(=O)(=O)c1ccc(Cl)cc1)Nc1nccs1 12.8%
OC[C@H]1[C@H](c2ccc(C#CC3CCCC3)cc2)[C@@H]2CN(CCC(F)(F)F)CCCCN12 -58%
COc1ccc(CN(C)C[C@@H]2Oc3ccc(NS(=O)(=O)c4c(C)noc4C)cc3C(=O)N([C@@H](C)CO)C[C@@H]2C)cc1 38%
C[C@H]1CCCCO[C@H](CN(C)Cc2ccncc2)[C@@H](C)CN([C@@H](C)CO)C(=O)c2cc(NS(=O)(=O)c3ccccc3)ccc2O1 -16.6%
O=C1C=CCCN1C(=O)/C=C/c1cccc(C(F)(F)F)c1 -79.7%
COc1ccc(C#Cc2ccc([C@H]3[C@@H](CO)N4CCCCN(C(=O)Nc5ccc(F)cc5)C[C@H]34)cc2)cc1 -94.6%
C[C@@H]1CN([C@@H](C)CO)C(=O)Cc2cc(NC(=O)C3CCCCC3)ccc2O[C@@H]1CN(C)Cc1ccc(Cl)c(Cl)c1 31.6%
CC(C)CC#Cc1ccc([C@H]2[C@H](CO)N3C(=O)CN(C(=O)Nc4cc(F)ccc4F)C[C@@H]23)cc1 -34.3%
O=C(COC(=O)c1cc[n+]([O-])cc1)Nc1cccc(Cl)c1Cl 18.2%
Cc1c(Cl)cccc1Nc1ncccc1C(=O)O -8.63%
Cc1noc(C)c1NC(=O)N(C)C[C@H]1OCCCC[C@@H](C)Oc2ccc(NC(=O)Cc3ccccc3)cc2C(=O)N([C@@H](C)CO)C[C@@H]1C -3.05%
C[C@@H]1CN([C@H](C)CO)C(=O)c2cc(NS(=O)(=O)c3cccs3)ccc2O[C@@H]1CN(C)S(=O)(=O)c1ccc(F)cc1 2.7%
Cc1ccc(S(=O)(=O)N[C@@H]2CC[C@@H](CCNC(=O)c3ccccc3F)O[C@H]2CO)cc1 6.51%
O=C(CSc1nc2ccc(Cl)cc2[nH]1)c1ccc2c(c1)OCO2 6.16%
Cn1c(=O)c2cc(S(=O)(=O)NCCC(=O)NCc3ccccc3Cl)ccc2n(C)c1=O 4.26%
CCOc1ccc2nc(NCCCNC(=O)c3cc(OC)c(OC)c(OC)c3)c(C#N)cc2c1 -5.62%
Cc1cc(OCC(=O)NNC(=O)c2cnccn2)cc(C)c1Cl -4.82%
CCCNC(=O)c1ccc(COc2ccc(Cl)cc2)o1 0.816%
O=C(COc1ccc(Br)cc1)NCCNC(=O)c1cccnc1 71.5%
O=C(C[C@@H]1C[C@@H]2c3cc(NC(=O)Nc4ccccc4F)ccc3O[C@@H]2[C@H](CO)O1)NCc1ccc(Oc2ccccc2)cc1 9.89%
CCc1cc2c(N3CCN(c4nnc(CC)s4)CC3)ncnc2s1 -4.99%
COc1ccc(-c2ccc(C3[C@@H]4CN(Cc5cc(OC)cc(OC)c5)C[C@H]3N4)cc2)cc1 (stereo partly drawn) -98.7%
COc1cccc(-c2ccc(C3[C@H]4CNC[C@@H]3N4Cc3ccc4c(c3)OCO4)cc2)c1 (stereo partly drawn) -12.3%
O=C(Nc1ccccc1)C1=C(c2ccccc2)S(=O)(=O)CCS1(=O)=O -95.9%
Cn1nc(-c2ccccn2)nc2c(=O)n(C)c(=O)nc1-2 -108%
COc1cc(C(=O)N2CCN(S(=O)(=O)c3cccc(F)c3)CC2)ccc1OCC(=O)N1CCOCC1 15.1%
CN(C)c1ccc(C=C2SC(=S)NC2=O)cc1 -60.6%
CCOC(=O)/C(C#N)=C1/C(=O)N(Cc2ccccc2)c2ccccc21 36.9%
CC(=O)c1coc2c1cc(O)c1ccccc12 -14.2%
CCOCCCNc1nc2c(c(=O)n(C)c(=O)n2C)n1CCCc1ccccc1 41%
C/C=C/Cn1c(SCc2ccc(Cl)cc2)nc2c1c(=O)[nH]c(=O)n2C -18.2%
CSc1nc2c(c(=O)[nH]c(=O)n2C)n1Cc1ccccc1 -24.9%
CCn1c(Oc2ccccc2F)nc2c1c(=O)n(C)c(=O)n2C -23%
CCOCCn1c(N2CCN(c3ccccc3)CC2)nc2c1c(=O)n(C)c(=O)n2C 3.02%
Cn1c(=O)c2c(ncn2CC(=O)O)n(C)c1=O -6.17%
CC(C)CN1CCN(C(=O)COC(=O)c2ccc(S(C)(=O)=O)c([N+](=O)[O-])c2)CC1 -74.6%
CCC(=O)N[C@H]1CC[C@H](CC(=O)OC)O[C@H]1CO -20.6%
CCCc1ccc(C(O)c2ncc(-c3cccc(F)c3)[nH]2)cc1 (stereo not drawn) 9.11%
COc1ccc(S(=O)(=O)Nc2ccc3c(c2)C(=O)N([C@H](C)CO)C[C@@H](C)[C@H](CN(C)C(=O)Nc2ccc(C(F)(F)F)cc2)OCCCC[C@@H](C)O3)cc1 -7%
O=C(OCc1nnc(-c2ccccc2)o1)C1=COCCO1 5.96%
C=CCn1c(SCc2c(C)noc2C)nc2ccccc2c1=O -6.19%
C[C@@H]1CN([C@@H](C)CO)S(=O)(=O)c2ccc(-c3ccccc3)cc2O[C@@H]1CN(C)C(=O)c1ccccc1F -30%
CCn1c(C(C)NC(=O)c2ccccc2C)n[nH]c1=S (stereo not drawn) 26%
COc1ccc(C#Cc2ccc([C@H]3[C@@H](CO)N4CCCCN(C(=O)Nc5ccccc5)C[C@H]34)cc2)cc1 -91% [at 21 µM]
O=C(Cn1ncc(Cl)c(Cl)c1=O)NC(=O)NC1CCCCC1 -38.6%
CO[C@@H]1CN(C)C(=O)c2cc(NC(C)=O)ccc2OC[C@H](C)N(Cc2cc(F)ccc2F)C[C@H]1C 9.55%
N#C/C(=C/c1ccc(OCc2ccc(C(=O)O)cc2)c(Br)c1)c1cccc(F)c1 24.4%
C[C@H]1CN([C@@H](C)CO)S(=O)(=O)c2ccc(Br)cc2O[C@@H]1CN(C)S(=O)(=O)c1ccccc1F 35.6%
CCN(C[C@@H]1N[C@@H](CO)[C@H]1c1ccc(-c2ccc(F)cc2)cc1)C(=O)CN(C)C -2.97% [at 21 µM]
COc1ccccc1C#Cc1ccc([C@H]2[C@H](C#N)N(C(=O)C3CCCC3)[C@H]2CO)cc1 -92%
O=S(=O)(c1ccc(Cl)cc1)c1snnc1-c1ccccc1 -91.3%
Clc1ccc(-c2csc(N3CCSCC3)n2)cc1 28.4%
C[C@@H]1CN([C@@H](C)CO)C(=O)CCCn2cc(nn2)CO[C@H]1CN(C)S(=O)(=O)c1ccccc1 -19%
CCCn1c(-c2ccccc2)cc(SC)c(C#N)c1=O -11.4%
COc1c(O)cc(O)c2c(=O)cc(-c3ccccc3)oc12 -3.89%
C=CCn1c(C)nnc1SCC(=O)NC1CC1 -11.2%
CC(C)c1ccc(NC(=O)CCNS(=O)(=O)c2cccc3nonc23)cc1 25.9%
Cc1cc(C)nc(SCC(=O)OCN2C(=O)c3ccccc3C2=O)n1 -12.4%
CCN(c1ccccc1)S(=O)(=O)c1ccc(OC)c(NC(=O)Cc2ccc(F)cc2)c1 23.9%
COc1ccccc1NS(=O)(=O)c1cccc(NC(=O)C2CC(=O)N(Cc3ccccc3)C2)c1 (stereo not drawn) -13.3%
CCc1ccc(Nc2nnc(SCC(=O)Nc3ccc(C(=O)O)cc3)s2)cc1 7.61%
CCOc1ccccc1C(=O)NCCCCCC(=O)O -10.7%
COCCNC(=O)CN1CCC(NC(=O)C(C)(C)C)CC1 -10.4%
O=C(c1cc2ccccc2o1)N1CC=C(c2ccccc2)CC1 11.8%
CC1=Nc2ccccc2N=C(NC(=O)CN2CCN(c3ccccc3)CC2)C1c1ccccc1 (stereo not drawn) 15.8%
COc1cc(C2C(C#N)=C(N)Oc3c2oc(CO)cc3=O)cc(OC)c1OC (stereo not drawn) 14.7%
CC(C)N1CCc2c(sc(NC(=O)C3CCCCC3)c2C(N)=O)C1 -11.6%
COC(=O)[C@@]1(Cc2ccccc2CN=[N+]=[N-])N=C(c2ccc(OCCCO)cc2)O[C@H]1c1ccccc1 -52.1%
Cc1ccccc1-n1nnnc1Sc1nnnn1-c1ccccc1 -122%
